# According to PubChem BioAssay (Tox21):
# Where “and” joins values, the source holds several entries; their conditions need not be identical. Equal entries are not always repeated. More than one record can exist for a structure, and the calls need not agree. Calls of active or inactive are those of the source. A call without a number means that no potency is given here. Unless noted, calls come from the whole dose curve; as a rule, active = well fitted curve in the direction sought with a large enough effect in the repeat runs; inconclusive = weak or mixed curves; inactive = no such curve, though single readings can be large; an effect the other way counts as inactive or inconclusive.
# Legend:
# [1] = qHTS assay to identify small molecule antagonists of the thyroid receptor (TR) signaling pathway - cell viability counter screen (AID 743064); note: nearly all actives have a fitted effect of over 50% in size; note: potency is the fitted concentration of half-maximal effect
# In short: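 In-well cytotoxicity read by CellTiter-Fluor (30 min, 37 C) following 23.5 h exposure of GH3 cells bearing a TRE-luciferase sensor. Compounds were added alongside 1 nM (final) T3 to drive TR transactivation.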
# [2] = qHTS assay to identify small molecule antagonists of the thyroid receptor (TR) signaling pathway (AID 743065); note: nearly all actives have a fitted effect of over 55% in size; note: potency is the fitted concentration of half-maximal effect
# In short: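 GH3.TRE-Luc rat pituitary cells carrying two TR response elements driving luciferase were plated for 4 h, given compound plus 1 nM T3 (final), and incubated 23.5 h at 37 C. ONE-Glo luminescence measured reporter inhibition; CellTiter-Fluor fluorescence tracked cytotoxicity.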
# [3] = tested on: thyroid hormone receptor (rat, GH3 cells); assay: qHTS assay to identify small molecule agonists of the thyroid receptor (TR) signaling pathway (AID 743066; calls by dose curve)
# [4] = molecular target: Estrogen receptor (Homo sapiens) (UniProt P03372); assay: qHTS assay to identify small molecule antagonists of the estrogen receptor alpha (ER-alpha) signaling pathway (AID 743069; active = well fitted curve in the direction sought with a large enough effect in the signal ratio in the repeat runs, not every such curve was filed as active; inconclusive = weak or mixed curves, or effect the other way; inactive = no such curve, though single readings can be large or run the other way; the % refers to the signal ratio)
# In short: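 Screening used a UAS-driven beta-lactamase reporter integrated into HEK293 cells expressing ER-alpha, stimulated with 17beta-estradiol alongside test compounds over 18 hr at 37C; signal came from LiveBLAzer B/G FRET fluorescence.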
# [5] = qHTS assay to identify small molecule antagonists of the estrogen receptor alpha (ER-alpha) signaling pathway - cell viability counter screen (AID 743074; calls by dose curve; note: nearly all actives have a fitted effect of over 45% in size)
# [6] = molecular target: Estrogen receptor (Homo sapiens) (UniProt P03372); assay: qHTS assay to identify small molecule agonists of the estrogen receptor alpha (ER-alpha) signaling pathway (AID 743075; calls by dose curve; note: potency is the fitted concentration of half-maximal effect)
# [7] = molecular target: Estrogen receptor (Homo sapiens) (UniProt P03372); assay: qHTS assay to identify small molecule agonists of the estrogen receptor alpha (ER-alpha) signaling pathway using the BG1 cell line (AID 743079); note: nearly all actives have a fitted effect of over 20% in size; note: potency is the fitted concentration of half-maximal effect
# [8] = qHTS assay to identify small molecule antagonists of the estrogen receptor alpha (ER-alpha) signaling pathway using the BG1 cell line (AID 743080; calls by dose curve;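 note: BG1 cells stimulated with 17beta-estradiol alongside compound; series mostly up to about 70 µM; nearly all actives have a fitted effect of over 25% in size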)
# In short: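 Quantitative HTS on the Tox21 10K library: BG1 cells with endogenous ER-alpha and ERE-luciferase reporter, 17beta-estradiol stimulation, 21.5 h compound exposure, luminescence endpoint with parallel fluorescence cytotoxicity counter-read.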
# [9] = qHTS assay to identify small molecule antagonists of the estrogen receptor alpha (ER-alpha) signaling pathway using the BG1 cell line - cell viability counter screen (AID 743081);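 note: compound given together with 17beta-estradiol as the ER stimulus; series mostly up to about 70 µM; nearly all actives have a fitted effect of over 45% in size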
# Aromatase (Homo sapiens) = Aromatase (Homo sapiens) (UniProt P11511); assay: qHTS assay to identify aromatase inhibitors (AID 743083); note: nearly all actives have a fitted effect of over 55% in size; note: potency is the fitted concentration of half-maximal effect
# [10] = qHTS assay to identify aromatase inhibitors - cell viability counter screen (AID 743084);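 note: cells stimulated with testosterone during compound exposure; nearly all actives have a fitted effect of over 55% in size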; note: potency is the fitted concentration of half-maximal effect
# [11] = molecular target: Aryl hydrocarbon receptor (Homo sapiens) (UniProt P35869); assay: qHTS assay to identify small molecule that activate the aryl hydrocarbon receptor (AhR) signaling pathway (AID 743085);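 note: HG2L7.5c1 human HepG2 liver cells with stably integrated DRE-driven firefly reporter; series mostly up to about 70 µM; nearly all actives have a fitted effect of over 15% in size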
# In short: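 Luminescence (ONE-Glo) from a dioxin-responsive-element luciferase reporter in HG2L7.5c1 HepG2 cells after 24 hr compound exposure at 37C; viability measured by CellTiter-Fluor fluorescence beforehand.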
# [12] = qHTS assay to identify small molecule that activate the aryl hydrocarbon receptor (AhR) signaling pathway - cell viability counter screen (AID 743086);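 note: HepG2 liver cells carrying the AhR DRE luciferase reporter; series mostly up to about 70 µM; nearly all actives have a fitted effect of over 45% in size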
# In short: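 HepG2-AhR-luc (HG2L7.5c1) cells, 4000/well, were preincubated 5 h at 37C, exposed to compound in qHTS format for 24 hr at 37C, then given CellTiter-Fluor for 30 min; viability was read as fluorescence in the reporter wells.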
# [13] = molecular target: Peroxisome proliferator-activated receptor gamma (Homo sapiens) (UniProt P37231); assay: qHTS assay to identify small molecule agonists of the peroxisome proliferator-activated receptor gamma (PPARg) signaling pathway (AID 743094; active = well fitted activation curve with a large enough effect in the signal ratio in the repeat runs, not every such curve was filed as active; inconclusive = weak or mixed curves, or effect the other way; inactive = no such curve, though single readings can be large or run the other way; the % refers to the signal ratio; note: potency is the fitted concentration of half-maximal effect)
# In short: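 HEK293H PPARg-bla cells, 5 h settle at 37C/5% CO2; compound (DMSO) 17 h, 37C; B/G FRET substrate 1 h RT; fluorescence intensity read-out. qHTS format.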
# [14] = molecular target: Peroxisome proliferator-activated receptor gamma (Homo sapiens) (UniProt P37231); assay: qHTS assay to identify small molecule antagonists of the peroxisome proliferator-activated receptor gamma (PPARg) signaling pathway (AID 743191; calls by dose curve; note: nearly all actives have a fitted effect of over 30% in size; note: potency is the fitted concentration of half-maximal effect)
# In short: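 GeneBLAzer PPARg UAS-bla HEK293H cells carrying a UAS-driven beta-lactamase reporter were plated at 3000 cells/well, preincubated 5 h at 37C, then given compound for 17 h at 37C; LiveBLAzer B/G FRET substrate was read after 1 h at room temperature.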
# [15] = qHTS assay to identify small molecule antagonists of the peroxisome proliferator-activated receptor gamma (PPARg) signaling pathway - cell viability counter screen (AID 743194); note: nearly all actives have a fitted effect of over 55% in size
# In short: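 PPARg-UAS-bla HEK293H cells were plated, rested 5 h at 37 C, then treated with compounds plus rosiglitazone (50 nM final) for 17 h at 37 C; viability was then read by CellTiter-Glo luminescence after 30 min at room temperature.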
# [16] = qHTS assay for small molecule agonists of the antioxidant response element (ARE) signaling pathway (AID 743202; active = well fitted activation curve with a large enough effect in the signal ratio in the repeat runs, not every such curve was filed as active; inconclusive = weak or mixed curves, or effect the other way; inactive = no such curve, though single readings can be large or run the other way; the % refers to the signal ratio; note: potency is the fitted concentration of half-maximal effect)
# In short: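 Steps: seed ARE-bla HepG2 cells (2,000/well); incubate 5 h at 37 C; add compounds by pin tool; incubate 16 h at 37 C; add FRET substrate; read fluorescence after 2 h at RT.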
# [17] = qHTS assay for small molecule activators of the heat shock response signaling pathway - cell viability counter screen (AID 743209); note: nearly all actives have a fitted effect of over 50% in size; note: potency is the fitted concentration of half-maximal effect
# In short: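 HSE-bla HeLa; 1500 cells/well; overnight 37 C, 5% CO2; compound 5 h 37 C; LiveBLAzer B/G substrate 2.5 h RT; CellTiter-Glo 30 min RT; luminescence.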
# [18] = qHTS assay for small molecule activators of the heat shock response signaling pathway (AID 743210; active = well fitted activation curve with a large enough effect in the signal ratio in the repeat runs, with a control signal flat, not every such curve was filed as active; inconclusive = weak or mixed curves; the % refers to the signal ratio;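 note: HeLa cells with beta-lactamase reporter driven by heat shock elements; series mostly up to about 63 µM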)
# In short: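 Activation of heat shock element-controlled beta-lactamase expression is measured in HeLa cells by LiveBLAzer FRET fluorescence, with compound exposure lasting 5 h at 37 C and substrate loading 2.5 h at room temperature.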
# [19] = qHTS assay for small molecule agonists of the antioxidant response element (ARE) signaling pathway - cell viability counter screen (AID 743203; calls by dose curve; note: nearly all actives have a fitted effect of over 55% in size)
# In short: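 Luminescence read-out (CellTiter-Glo, 30 min at room temperature) measured cell viability in the same wells as the ARE beta-lactamase reporter. HepG2 ARE-bla cells were treated with compounds for 16 hrs at 37C/5% CO2.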
# Peroxisome proliferator-activated receptor gamma (Homo sapiens), sequence (P37231 whole entry, looked up): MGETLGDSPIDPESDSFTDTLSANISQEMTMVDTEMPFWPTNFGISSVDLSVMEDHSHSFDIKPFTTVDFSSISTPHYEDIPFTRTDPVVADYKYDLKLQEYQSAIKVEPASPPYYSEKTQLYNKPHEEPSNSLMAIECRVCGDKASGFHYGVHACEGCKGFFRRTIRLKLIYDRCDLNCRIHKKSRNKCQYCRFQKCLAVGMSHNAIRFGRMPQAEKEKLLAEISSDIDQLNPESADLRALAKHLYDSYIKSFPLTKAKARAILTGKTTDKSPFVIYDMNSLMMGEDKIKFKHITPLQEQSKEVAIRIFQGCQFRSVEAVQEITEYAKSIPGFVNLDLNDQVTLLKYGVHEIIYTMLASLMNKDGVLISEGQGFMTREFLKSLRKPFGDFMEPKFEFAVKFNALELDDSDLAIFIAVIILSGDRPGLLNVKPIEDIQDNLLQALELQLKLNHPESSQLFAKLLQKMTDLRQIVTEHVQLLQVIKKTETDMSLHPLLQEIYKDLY
# Aromatase (Homo sapiens), sequence (P11511 whole entry, looked up): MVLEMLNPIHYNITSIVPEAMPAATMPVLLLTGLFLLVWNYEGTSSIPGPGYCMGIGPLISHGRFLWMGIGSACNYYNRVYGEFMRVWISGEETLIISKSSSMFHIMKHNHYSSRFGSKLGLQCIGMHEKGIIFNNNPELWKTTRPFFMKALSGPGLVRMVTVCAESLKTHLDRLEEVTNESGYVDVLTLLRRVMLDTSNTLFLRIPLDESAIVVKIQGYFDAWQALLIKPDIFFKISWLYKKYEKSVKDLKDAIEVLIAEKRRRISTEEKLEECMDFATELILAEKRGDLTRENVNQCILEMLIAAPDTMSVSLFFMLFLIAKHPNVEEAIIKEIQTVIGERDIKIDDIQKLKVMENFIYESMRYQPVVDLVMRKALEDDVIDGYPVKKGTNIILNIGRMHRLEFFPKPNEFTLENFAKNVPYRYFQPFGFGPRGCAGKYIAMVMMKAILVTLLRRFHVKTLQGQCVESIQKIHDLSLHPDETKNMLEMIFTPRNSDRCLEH
# Aryl hydrocarbon receptor (Homo sapiens), sequence (P35869 whole entry, looked up): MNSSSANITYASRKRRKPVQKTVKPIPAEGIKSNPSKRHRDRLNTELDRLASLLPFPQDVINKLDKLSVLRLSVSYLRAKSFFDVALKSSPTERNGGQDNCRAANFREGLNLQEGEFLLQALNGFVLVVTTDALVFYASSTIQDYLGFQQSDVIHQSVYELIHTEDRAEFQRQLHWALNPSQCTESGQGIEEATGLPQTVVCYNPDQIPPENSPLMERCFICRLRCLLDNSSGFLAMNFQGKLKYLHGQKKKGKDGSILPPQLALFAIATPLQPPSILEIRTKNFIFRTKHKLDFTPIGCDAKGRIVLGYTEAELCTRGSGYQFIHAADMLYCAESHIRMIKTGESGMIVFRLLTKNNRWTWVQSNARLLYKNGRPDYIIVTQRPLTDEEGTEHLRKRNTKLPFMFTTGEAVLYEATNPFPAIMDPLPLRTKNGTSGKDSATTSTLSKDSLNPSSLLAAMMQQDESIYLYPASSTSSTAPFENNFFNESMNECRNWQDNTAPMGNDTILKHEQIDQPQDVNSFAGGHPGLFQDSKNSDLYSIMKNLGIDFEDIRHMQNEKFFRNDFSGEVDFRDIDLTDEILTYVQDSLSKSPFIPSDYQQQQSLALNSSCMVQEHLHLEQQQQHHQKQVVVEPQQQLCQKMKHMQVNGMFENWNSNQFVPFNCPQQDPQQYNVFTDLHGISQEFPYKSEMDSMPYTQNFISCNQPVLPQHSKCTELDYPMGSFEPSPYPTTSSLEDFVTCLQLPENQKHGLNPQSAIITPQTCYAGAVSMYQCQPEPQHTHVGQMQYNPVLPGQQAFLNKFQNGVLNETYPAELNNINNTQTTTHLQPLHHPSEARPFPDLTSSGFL
# Estrogen receptor (Homo sapiens), sequence (P03372 whole entry, looked up): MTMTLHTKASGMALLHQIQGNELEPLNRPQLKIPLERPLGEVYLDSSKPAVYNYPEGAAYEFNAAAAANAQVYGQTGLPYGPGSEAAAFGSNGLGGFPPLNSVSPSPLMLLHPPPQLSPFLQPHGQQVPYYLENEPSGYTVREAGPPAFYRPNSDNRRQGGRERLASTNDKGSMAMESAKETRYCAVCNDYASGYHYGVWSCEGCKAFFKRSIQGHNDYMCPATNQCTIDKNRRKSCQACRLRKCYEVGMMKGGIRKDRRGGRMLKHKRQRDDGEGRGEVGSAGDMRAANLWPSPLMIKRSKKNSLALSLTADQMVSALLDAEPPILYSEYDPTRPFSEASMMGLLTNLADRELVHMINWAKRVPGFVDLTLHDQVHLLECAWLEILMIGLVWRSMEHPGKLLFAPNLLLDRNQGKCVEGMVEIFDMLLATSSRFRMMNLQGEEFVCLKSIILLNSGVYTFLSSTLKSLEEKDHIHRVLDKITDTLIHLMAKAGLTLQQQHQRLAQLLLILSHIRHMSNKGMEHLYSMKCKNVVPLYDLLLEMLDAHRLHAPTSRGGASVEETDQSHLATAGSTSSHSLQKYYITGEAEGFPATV
SMILES,Potency [1],Potency [2],Potency [3],Potency [4],Potency [5],Potency [6],Potency [7],Potency [8],Potency [9],Potency (Aromatase (Homo sapiens)),Potency [10],Potency [11],Potency [12],Potency [13],Potency [14],Potency [15],Potency [16],Potency [17],Potency [18],Potency [19]
Cc1cccc(O)c1C,inactive,inactive,inactive,inactive,inactive,inactive,inactive,inactive,inactive,inactive,inactive,inactive,inactive,inactive,inactive,inactive,inactive,inactive,inactive,
O=C(O)CP(=O)(O)O,inactive,inactive,inactive,inactive,inactive,inactive,inactive,,inactive,inactive,inactive,inactive,inactive,inactive,,inactive,inactive,inactive,inactive,
CCOc1ccc2c(c1)C(C)=CC(C)(C)N2,inactive,33.5 µM (active),inactive,inactive,inactive,inactive,inactive,inactive,inactive,inactive,inactive,inactive,inactive,21.3 µM (active),inactive,inactive,61.1 µM (active),inactive,,inactive
O=C(OCc1ccccc1)c1ccc(O)cc1,inactive,inactive,inactive,inactive,inactive,54.9 µM [inconclusive] (active),10.6 µM (active) and 12.2 µM (active),,inactive,inactive,inactive,inactive,inactive,inactive,43.6 µM (active),inactive,inactive,inactive,inactive,inactive
O=C(O)c1cccc(C(=O)O)c1,inactive,inactive,inactive,inactive,inactive,inactive,inactive,inactive,inactive,inactive,inactive,inactive,inactive,inactive,inactive,inactive,,inactive,inactive,inactive
CC(=O)OCCOCCOCCOC(C)=O,inactive,inactive,inactive,inactive,inactive,inactive,inactive,inactive,inactive,inactive,inactive,inactive,inactive,inactive,inactive,inactive,inactive,inactive,inactive,inactive
COC(=O)c1cccc(C(=O)OC)c1,inactive,inactive,inactive,inactive,inactive,inactive,inactive,inactive,inactive,inactive,inactive,inactive,inactive,inactive,inactive,inactive,inactive,inactive,inactive,
CCCCC/C=C/CC1CC(=O)OC1=O (centres undefined),inactive,inactive,inactive,inactive,inactive,inactive,inactive,,inactive,inactive,inactive,inactive,inactive,inactive,,inactive,inactive,inactive,inactive,
C=C(C)C(=O)O,inactive,inactive,inactive,inactive,inactive,inactive,inactive,,inactive,inactive,inactive,inactive,inactive,inactive,,inactive,inactive,inactive,inactive,
CC(C)CCCCCCc1ccc(O)cc1,17.5 µM (active) and 24.3 µM (active),22.1 µM (active) and 21.7 µM (active),inactive,inactive,inactive,2.39 µM [inconclusive] (active) and 1.25 µM [inconclusive] (active) and 17.4 µM [inconclusive] (active),1.88 µM (active) and 878 nM (active) and 2.17 µM (active),,inactive,34.4 µM (active),inactive and 31.2 µM (active),inactive,inactive,inactive,,,,39.6 µM (active) and 54.9 µM (active),,inactive
NCCCCCC(=O)O,inactive,inactive,inactive,inactive,inactive,inactive,inactive,inactive,inactive,inactive,inactive,inactive,inactive,inactive,,inactive,inactive,inactive,inactive,inactive
CC(=O)CC(C)=O,inactive,inactive,inactive,inactive,inactive,inactive,inactive,inactive,inactive,inactive,inactive,inactive,inactive,inactive,,inactive,inactive,inactive,inactive,inactive
